Data on 25 compounds can be found in PubChem BioAssay AID2625 (National Center for Advancing Translational Sciences (NCATS), 2010).

Results filed as inconclusive are left out. Activity calls are given as the source filed them. Calls come from the whole dose curve; as a rule, active = well fitted curve in the direction sought with a large enough effect; inconclusive = small, poorly fitted or top-dose-only effect, or effect the other way, or another doubt; inactive = no such curve, though single readings can be large or run the other way.

Pyruvate kinase PKLR (Homo sapiens), sequence (P30613 whole entry, looked up): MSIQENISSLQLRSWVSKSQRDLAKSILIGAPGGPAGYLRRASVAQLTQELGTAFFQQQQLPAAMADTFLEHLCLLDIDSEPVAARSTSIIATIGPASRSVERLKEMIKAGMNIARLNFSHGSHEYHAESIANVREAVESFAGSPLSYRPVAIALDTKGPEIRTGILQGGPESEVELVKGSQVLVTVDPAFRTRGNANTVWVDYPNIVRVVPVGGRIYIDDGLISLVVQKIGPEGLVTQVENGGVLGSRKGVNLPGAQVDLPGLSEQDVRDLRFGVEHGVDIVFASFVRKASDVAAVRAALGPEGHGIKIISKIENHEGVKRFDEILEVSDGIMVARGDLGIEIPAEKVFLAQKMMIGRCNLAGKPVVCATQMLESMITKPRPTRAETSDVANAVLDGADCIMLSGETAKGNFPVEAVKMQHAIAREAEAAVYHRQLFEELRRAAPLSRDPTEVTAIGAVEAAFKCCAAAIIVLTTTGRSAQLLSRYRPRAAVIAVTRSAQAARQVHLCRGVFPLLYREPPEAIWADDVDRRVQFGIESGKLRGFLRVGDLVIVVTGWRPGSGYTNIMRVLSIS

The target in the assay is Pyruvate kinase PKLR (Homo sapiens) (UniProt P30613). As to the kind of experiment: Secondary LDH Assay for Activators of Human Liver Pyruvate Kinase: for Probe SAR. The settings on record: purified hPK-L, LDH-coupled NADH fluorescence kinetic; series mostly up to 58.2 µM. An outline of the steps:
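Kinetic LDH-coupled read-out: NADH fluorescence loss followed every 30 s for 3–6 min gave initial rates. Reaction: 10 nM human liver PK, 0.1 mM PEP, 4 mM ADP, 0.2 mM NADH, 50 mM Tris-Cl pH 8.0; activation normalised to fructose-bis-phosphate.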
Take `O=C1c2ccccc2C(=O)N1c1ccc2ncccc2c1`: the outcome was inactive.

In the case of `O=C1CCc2cc(S(=O)(=O)Nc3cccc(C(F)(F)F)c3)ccc2N1`, the call was inactive.

In the case of `O=C1c2ccccc2C(=O)N1c1cccc2ccncc12`, the compound was classed as inactive.

Take `Cc1ccc(-c2nc3cnccn3c2Nc2ccc(C(C)C)cc2)o1`: the outcome was inactive.

In the case of `CC(C)Nc1cccc(S(=O)(=O)N2CCCN(S(=O)(=O)c3ccc4c(c3)OCCO4)CC2)c1`, the compound was classed as inactive.

As to `Cc1ccc(NS(=O)(=O)c2cc3c(cc2Cl)NC(=O)C3)cc1C`, the compound was classed as inactive.

In the case of `CN(C)c1cccc(S(=O)(=O)N2CCN(S(=O)(=O)c3ccc4c(c3)OCCO4)CC2)c1`, the outcome was inactive.

For `O=C1c2ccccc2C(=O)N1c1cccc2ncccc12`, the compound was called inactive.

For the compound `O=S1(=O)N=C(Oc2ccc(Cl)cc2)c2ccccc21`, the outcome was inactive.

In the case of `CCNc1cccc(S(=O)(=O)N2CCN(S(=O)(=O)c3ccc4c(c3)OCCO4)CC2)c1`, the outcome was inactive.

For the compound `O=C1CCc2cc([S+](=O)([O-])NC3CCOCC3)ccc2N1`, the compound was classed as inactive.

On to `Cc1ccc(NS(=O)(=O)c2cc3c(cc2-c2ccccc2)NC(=O)CO3)cc1C`, for which the outcome was inactive.

For `Cc1ccc(Cl)cc1NS(=O)(=O)c1cc2c(cc1F)NC(=O)CC2`, the compound was classed as inactive.

As for `Cc1ccc(NS(=O)(=O)c2cc3c(cc2F)NC(=O)CC3)cc1C`, the call was inactive.

As to `CSc1cc2c(s1)c1cnn(Cc3cccc(O)c3)c(=O)c1n2C`, the call was inactive.

Regarding `O=C1c2ccccc2C(=O)N1c1nccs1`, the compound was called inactive.

In the case of `Cc1ccc2nc(-c3ccc(C)o3)c(NC3CCCC3)n2c1`, the call was inactive.

With `Cc1ccc(NS(=O)(=O)c2cc3c(cc2F)NC(=O)CC3)cc1Cl`, the compound was called inactive.

`Cc1ccc(NS(=O)(=O)c2ccc3c(c2)CCO3)cc1C`: the call was inactive.

Take `Nc1cc(S(=O)(=O)N2CCN(S(=O)(=O)c3ccc4c(c3)OCCO4)CC2)ccn1`: the compound was classed as inactive.

Consider `CC(=O)N1CCCc2cc(S(=O)(=O)Nc3ccc(C)c(C)c3)ccc21`, for which the result was inactive.

For `Cc1ccc(NS(=O)(=O)c2ccc3c(c2)N(C)CCO3)cc1C`, the outcome was inactive.

With `Cc1ccc(NS(=O)(=O)c2cc3c(cc2C)OCC(=O)N3)cc1C`, the compound was called inactive.

For `Cc1ccc(NS(=O)(=O)c2ccc(-c3ccccc3)cc2)cc1C`, the outcome was inactive.

Turning to `Cc1ccc2nc(-c3cccs3)c(Nc3ccccc3)n2c1`, the result was inactive.
